The results in this text go back to PubChem BioAssay.

The nature of assay [1]: small molecules captured by biotinylated probe aFSTL3 – biochemical, small-molecule microarray, fluorescence 635/667, stem cell growth factor project, primary screen (AID 1064).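 Also: measures binding of the biotinylated anti-FSTL3 antibody to printed compounds.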 As to conditions: higher = more signal.
Assay [2] in a line: binders from COS7 lysate, DM2A8 probe, primary screen, torsin A project, cell lysate, small-molecule microarray, fluorescence 635/667 (AID 1065). Conditions: higher = more signal, COS7 lysate expressing mutant human TOR1A.
A short description of assay [3]: small molecules captured by biotinylated probe aFGF2 – biochemical, small-molecule microarray, fluorescence 635/667, stem cell growth factor project, primary screen (AID 1067).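 Also: measures binding of biotinylated aFGF2 protein to printed compounds on slides; z-score merges feature fluorescence and signal-to-noise across triplicate slides.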 As to conditions: higher = more signal.
The nature of assay [4]: small molecules captured by biotinylated probe aFGF10 – biochemical, small-molecule microarray, fluorescence 635/667, stem cell growth factor project, primary screen (AID 1071).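 Also: score merges 667 nm spot intensity and signal to noise from triplicate slides.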 As to conditions: higher = more signal.
For assay [5], the target named is Neurogenic locus notch homolog protein 2 (Homo sapiens) (UniProt Q04721). Put plainly: small molecules binding Notch2 protein – biochemical, small-molecule microarray, 635 nm fluorescence, stem cell growth factors, primary screen (AID 1073). As to conditions: higher = more signal.
Chain of Neurogenic locus notch homolog protein 2 (Homo sapiens) (Q04721 whole entry, looked up, canonical isoform): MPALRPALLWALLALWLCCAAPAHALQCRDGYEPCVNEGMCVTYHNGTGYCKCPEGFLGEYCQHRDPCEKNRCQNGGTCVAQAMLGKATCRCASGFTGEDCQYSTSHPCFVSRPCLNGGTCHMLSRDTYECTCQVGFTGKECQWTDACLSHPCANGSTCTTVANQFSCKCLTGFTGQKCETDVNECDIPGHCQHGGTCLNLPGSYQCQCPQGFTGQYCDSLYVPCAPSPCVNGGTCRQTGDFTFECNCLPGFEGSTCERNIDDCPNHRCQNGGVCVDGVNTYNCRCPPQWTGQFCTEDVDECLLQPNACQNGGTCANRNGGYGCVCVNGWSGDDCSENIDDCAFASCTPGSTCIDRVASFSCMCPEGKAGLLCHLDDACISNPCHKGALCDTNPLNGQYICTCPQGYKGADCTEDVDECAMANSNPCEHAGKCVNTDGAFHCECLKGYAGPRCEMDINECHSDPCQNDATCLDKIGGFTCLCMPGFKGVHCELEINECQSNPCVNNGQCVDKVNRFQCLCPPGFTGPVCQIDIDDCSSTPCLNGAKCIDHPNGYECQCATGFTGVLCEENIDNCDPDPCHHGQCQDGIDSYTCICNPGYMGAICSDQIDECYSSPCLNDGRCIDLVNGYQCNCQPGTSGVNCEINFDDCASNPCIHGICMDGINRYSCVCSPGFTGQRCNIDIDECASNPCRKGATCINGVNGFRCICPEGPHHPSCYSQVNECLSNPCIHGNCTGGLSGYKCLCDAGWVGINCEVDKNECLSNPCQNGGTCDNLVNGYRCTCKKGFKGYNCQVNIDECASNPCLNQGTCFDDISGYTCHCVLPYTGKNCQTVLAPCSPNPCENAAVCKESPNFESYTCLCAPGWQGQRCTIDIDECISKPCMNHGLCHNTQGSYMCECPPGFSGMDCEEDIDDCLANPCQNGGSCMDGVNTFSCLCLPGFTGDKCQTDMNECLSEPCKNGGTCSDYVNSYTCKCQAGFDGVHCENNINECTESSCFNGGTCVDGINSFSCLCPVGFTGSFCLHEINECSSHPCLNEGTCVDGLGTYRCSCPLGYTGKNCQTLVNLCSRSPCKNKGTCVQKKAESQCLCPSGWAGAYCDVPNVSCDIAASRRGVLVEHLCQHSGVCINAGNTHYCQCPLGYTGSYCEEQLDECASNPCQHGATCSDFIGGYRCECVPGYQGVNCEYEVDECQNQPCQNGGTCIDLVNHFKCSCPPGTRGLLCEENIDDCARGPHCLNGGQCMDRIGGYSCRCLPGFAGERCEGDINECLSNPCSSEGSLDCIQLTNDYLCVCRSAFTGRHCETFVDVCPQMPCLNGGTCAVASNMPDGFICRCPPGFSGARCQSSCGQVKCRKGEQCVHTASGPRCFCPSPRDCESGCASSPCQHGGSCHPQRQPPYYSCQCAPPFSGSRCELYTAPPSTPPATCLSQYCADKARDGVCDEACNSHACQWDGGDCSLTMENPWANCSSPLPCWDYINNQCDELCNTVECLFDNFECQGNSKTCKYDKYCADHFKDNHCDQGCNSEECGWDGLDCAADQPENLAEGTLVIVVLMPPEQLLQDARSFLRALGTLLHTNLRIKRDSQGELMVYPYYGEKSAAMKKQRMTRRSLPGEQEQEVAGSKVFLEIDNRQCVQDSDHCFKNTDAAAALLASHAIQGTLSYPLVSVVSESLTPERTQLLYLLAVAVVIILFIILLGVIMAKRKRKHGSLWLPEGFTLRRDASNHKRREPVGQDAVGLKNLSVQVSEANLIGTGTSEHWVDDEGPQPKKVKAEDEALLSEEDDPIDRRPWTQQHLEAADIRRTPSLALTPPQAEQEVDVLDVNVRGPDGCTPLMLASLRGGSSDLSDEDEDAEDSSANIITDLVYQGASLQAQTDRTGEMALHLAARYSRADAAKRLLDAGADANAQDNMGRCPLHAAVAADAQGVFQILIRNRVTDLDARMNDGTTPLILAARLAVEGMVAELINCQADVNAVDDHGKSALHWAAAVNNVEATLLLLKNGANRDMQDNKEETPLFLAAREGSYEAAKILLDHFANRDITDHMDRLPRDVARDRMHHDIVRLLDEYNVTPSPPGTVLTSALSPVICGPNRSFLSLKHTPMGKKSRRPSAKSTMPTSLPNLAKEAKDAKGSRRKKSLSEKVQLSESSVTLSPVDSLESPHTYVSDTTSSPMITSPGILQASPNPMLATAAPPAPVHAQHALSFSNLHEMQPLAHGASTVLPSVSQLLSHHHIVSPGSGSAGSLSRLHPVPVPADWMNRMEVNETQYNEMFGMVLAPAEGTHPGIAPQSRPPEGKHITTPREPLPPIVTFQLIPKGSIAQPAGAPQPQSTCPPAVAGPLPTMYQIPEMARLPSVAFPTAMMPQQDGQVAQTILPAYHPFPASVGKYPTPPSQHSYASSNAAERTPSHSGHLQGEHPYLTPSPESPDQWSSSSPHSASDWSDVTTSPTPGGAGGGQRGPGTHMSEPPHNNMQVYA
Assay [6] addresses Pro-neuregulin-1, membrane-bound isoform (Homo sapiens) (UniProt Q02297). As to the kind of experiment: small molecules binding neuregulin-1 protein – biochemical, small-molecule microarray, fluorescence 635/667, psychiatric disease protein project, primary screen (AID 1075).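 Also: score combines 667 nm spot fluorescence with signal to noise.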 As to conditions: NRG1 binding, 635 nm fluorescence, higher = more signal.
Assay [7] relates to Neuregulin-1 EGF-like domain. As to the kind of experiment: small molecules binding NRG1 EGF domain – biochemical, small-molecule microarray, 635 nm fluorescence, primary screen (AID 1081).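 Also: binding of the protein to compounds printed on small-molecule microarray slides.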 Conditions: higher = more signal.
The nature of assay [8]: FRG1 expression reporter modulators in myotubes – cell-based, C2C12 myotubes, firefly/Renilla luciferase, luminescence, FRG1 inhibition for FSHD, primary screen (AID 1084). As to conditions: FRG1 promoter luciferase, higher = more signal, called active from +8 up or from −8 down.
Assay [9] in a line: small molecules captured by biotinylated probe aFST – biochemical, small-molecule microarray, fluorescence 635/667, stem cell growth factor project, primary screen (AID 1086).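 Also: score merges 667 nm fluorescence with signal-to-noise of each printed compound spot.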 Conditions: higher = more signal.
A short description of assay [10]: binders of probe aHhip on microarray, primary screen, stem cell growth factor project, biochemical, small-molecule microarray, fluorescence 635/667 (AID 1087).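 Also: score merges spot fluorescence at 667nm with spot signal to noise ratio.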 Conditions: higher = more signal.
The subject of assay [11] is PRMT1 (protein arginine N-methyltransferase 1). Put plainly: small molecules binding arginine methyltransferase PRMT1 – biochemical, small-molecule microarray, 635 nm fluorescence, primary screen (AID 1088).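 Also: binding of Prmt1 protein to compounds spotted on small-molecule microarray slides.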 Conditions: higher = more signal.
The nature of assay [12]: growth effects on S. cerevisiae YJM789 – YJM789 clinical isolate, OD600, 24 h, basal, primary screen (AID 1089).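 Also: growth of clinical yeast isolate S. cerevisiae YJM 789 seeded 1000 cells per well; test concentration not given here.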 As to conditions: higher = more signal, called active from +8 up or from −8 down.
The nature of assay [13]: S. pombe growth modifiers, basal conditions – strain 972, OD600, 24 h, no modulator, primary screen (AID 1090).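 Also: basal condition with compound alone and no growth modifier present; test concentration not given here.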 Conditions: S. pombe 972 growth, higher = more signal, called active from +8 up or from −8 down.
A short description of assay [14]: budding yeast growth modifiers under rapamycin – strain BY4716, OD600, 96 h, primary screen (AID 1091). Also: test concentration not given here. As to conditions: S. cerevisiae BY4716 + rapamycin, higher = more signal, called active from +8 up or from −8 down.
Assay [15] has as its target Torsin-1A-interacting protein 2 (Homo sapiens) (UniProt Q8NFQ8). As to the kind of experiment: small molecules binding lysate-expressed LULL1 – cell lysate, human LULL1 lysate, 635/667 nm fluorescence, primary screen (AID 1092).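 Also: probe is lysate of COS7 cells overexpressing human LULL1; score merges per-feature 667 nm fluorescence with signal-to-noise.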 As to conditions: small-molecule microarray, hLULL1 lysate binding, 635 nm fluorescence; higher = more signal.
Assay [16] in a line: optical density change of DRC41 E. coli – strain DRC41, OD650, 24 h, E. coli filamentation project, primary screen (AID 1093).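 Also: MC1000 strain lacking acrAB efflux and sulA so SOS filamentation is blocked; test concentration not given here.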 Conditions: E. coli DRC41 growth, higher = more signal, called active from +8 up or from −8 down.
Assay [17] in a line: probe aLefty2 binding to arrayed compounds – biochemical, biotinylated probe, 635/667 nm fluorescence, primary screen (AID 1094).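 Also: score merges spot fluorescence near 667 nm with spot signal-to-noise ratio.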 Conditions: small-molecule microarray, higher = more signal.
Assay [18] relates to Noggin (protein binding on small-molecule microarray). As to the kind of experiment: small molecules binding Noggin protein – biochemical, 635/667 nm fluorescence, primary screen (AID 1095).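 Also: score merges 667 nm feature fluorescence with signal to noise over triplicate slides.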 As to conditions: 635 nm fluorescence, higher = more signal.
In assay [19] the target is Neurogenic locus notch homolog protein 3 (Homo sapiens) (UniProt Q9UM47). Put plainly: small molecules binding NOTCH3 protein – biochemical, 635/667 nm fluorescence, primary screen (AID 1096). Conditions: small-molecule microarray, 635 nm fluorescence, higher = more signal.
Chain of Neurogenic locus notch homolog protein 3 (Homo sapiens) (Q9UM47 whole entry, looked up): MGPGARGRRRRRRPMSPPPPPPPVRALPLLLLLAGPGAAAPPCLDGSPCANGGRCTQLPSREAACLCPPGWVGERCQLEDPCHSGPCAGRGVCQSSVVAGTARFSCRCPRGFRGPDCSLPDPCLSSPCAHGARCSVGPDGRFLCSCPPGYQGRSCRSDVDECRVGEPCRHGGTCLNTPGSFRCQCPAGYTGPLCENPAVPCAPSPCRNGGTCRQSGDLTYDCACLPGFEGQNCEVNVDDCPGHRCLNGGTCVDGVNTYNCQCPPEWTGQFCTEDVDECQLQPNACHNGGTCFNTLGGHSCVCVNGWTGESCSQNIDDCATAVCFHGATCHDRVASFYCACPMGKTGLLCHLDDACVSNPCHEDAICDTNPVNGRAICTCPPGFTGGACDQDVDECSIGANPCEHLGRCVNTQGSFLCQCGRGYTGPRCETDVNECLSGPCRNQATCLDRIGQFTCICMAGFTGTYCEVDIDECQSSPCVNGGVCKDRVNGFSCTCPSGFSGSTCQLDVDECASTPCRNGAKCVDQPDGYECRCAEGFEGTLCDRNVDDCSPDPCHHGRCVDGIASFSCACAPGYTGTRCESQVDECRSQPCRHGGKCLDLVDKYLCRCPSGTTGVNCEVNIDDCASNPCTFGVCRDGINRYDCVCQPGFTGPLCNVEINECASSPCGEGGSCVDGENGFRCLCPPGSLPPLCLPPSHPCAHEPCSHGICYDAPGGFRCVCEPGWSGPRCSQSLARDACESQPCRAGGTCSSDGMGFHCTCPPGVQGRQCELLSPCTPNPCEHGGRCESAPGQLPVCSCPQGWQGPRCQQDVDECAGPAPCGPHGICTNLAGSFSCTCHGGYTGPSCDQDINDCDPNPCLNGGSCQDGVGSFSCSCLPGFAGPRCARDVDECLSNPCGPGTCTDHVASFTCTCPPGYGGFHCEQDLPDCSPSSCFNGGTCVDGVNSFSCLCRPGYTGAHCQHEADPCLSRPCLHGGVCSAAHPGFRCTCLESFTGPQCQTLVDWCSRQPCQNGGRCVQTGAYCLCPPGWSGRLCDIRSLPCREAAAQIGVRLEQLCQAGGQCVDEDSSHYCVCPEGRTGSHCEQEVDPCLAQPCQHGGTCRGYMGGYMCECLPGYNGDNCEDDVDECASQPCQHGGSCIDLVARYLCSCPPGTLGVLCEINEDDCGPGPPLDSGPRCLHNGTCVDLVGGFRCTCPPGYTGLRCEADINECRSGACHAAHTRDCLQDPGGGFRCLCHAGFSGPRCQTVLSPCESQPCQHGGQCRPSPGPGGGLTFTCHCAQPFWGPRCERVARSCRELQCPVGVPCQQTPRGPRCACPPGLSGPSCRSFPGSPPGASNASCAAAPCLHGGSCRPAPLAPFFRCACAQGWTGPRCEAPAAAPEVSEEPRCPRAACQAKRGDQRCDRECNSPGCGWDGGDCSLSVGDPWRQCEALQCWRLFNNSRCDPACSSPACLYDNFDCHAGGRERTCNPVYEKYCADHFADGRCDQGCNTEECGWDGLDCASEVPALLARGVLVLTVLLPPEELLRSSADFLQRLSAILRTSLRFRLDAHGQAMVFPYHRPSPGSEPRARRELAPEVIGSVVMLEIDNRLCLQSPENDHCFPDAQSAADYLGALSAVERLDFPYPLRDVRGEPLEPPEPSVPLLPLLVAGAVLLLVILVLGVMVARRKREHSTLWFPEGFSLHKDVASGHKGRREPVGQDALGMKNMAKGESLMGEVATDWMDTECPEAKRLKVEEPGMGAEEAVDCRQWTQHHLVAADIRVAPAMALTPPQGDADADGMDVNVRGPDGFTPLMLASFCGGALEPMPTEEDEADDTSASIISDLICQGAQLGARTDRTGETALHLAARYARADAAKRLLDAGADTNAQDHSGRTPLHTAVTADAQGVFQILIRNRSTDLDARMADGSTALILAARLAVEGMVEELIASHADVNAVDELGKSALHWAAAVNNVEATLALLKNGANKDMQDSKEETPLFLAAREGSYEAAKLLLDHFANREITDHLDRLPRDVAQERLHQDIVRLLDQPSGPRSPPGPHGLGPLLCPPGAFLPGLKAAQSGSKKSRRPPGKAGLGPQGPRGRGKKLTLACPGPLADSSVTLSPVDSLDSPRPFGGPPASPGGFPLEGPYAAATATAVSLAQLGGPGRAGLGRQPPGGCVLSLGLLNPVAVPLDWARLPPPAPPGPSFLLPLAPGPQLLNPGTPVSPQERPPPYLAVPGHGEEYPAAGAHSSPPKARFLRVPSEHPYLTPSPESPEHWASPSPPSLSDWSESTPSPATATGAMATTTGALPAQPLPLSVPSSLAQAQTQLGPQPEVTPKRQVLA
A short description of assay [20]: probe aEGFR binding to arrayed compounds – biochemical, biotinylated probe, 635/667 nm fluorescence, primary screen (AID 1097).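 Also: probe is a biotinylated anti-EGFR antibody binding compounds printed on slides; score combines fluorescence near 667 nm and signal to noise of each spot.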 As to conditions: small-molecule microarray, higher = more signal.

Active and inactive are the calls of the source.

As to `O=C(NCC(O)CO)[C@@]1(CCS(=O)(=O)c2ccccc2)N=C(c2ccc(OCCCO)cc2)O[C@H]1c1ccccc1` (stereo not given in full), the composite z-score in assay [1] worked out at 0.715; in assay [2], 0.965; in [3], 0.123; in [4], 0.223; in assay [5], 0.429; in [6], 1.96. Besides, the composite z-score is 1.33 in assay [7]; 0.544 in assay [9]; 0.0302 in [10]; 0.845 in assay [11]; 3.56 in [15]; 0.471 in [17]. The composite z-score is -0.562 in [18], -0.196 in [19] and 0.144 in assay [20]. In addition, the z-score was 2.37 (inactive) in assay [8]; -0.717 (inactive) in assay [12]; -0.908 (inactive) in assay [13]; -0.163 (inactive) in assay [14]; -0.328 (inactive) in [16].
`O=C(NCc1ccc(F)cc1)[C@H]1C[C@H]2C(=O)N3CCC[C@H]3C(=O)N2[C@H]1c1ccc(O)cc1`: the composite z-score in assay [1] is 0.883; in assay [2] it was -0.554; in assay [3], -0.195; in assay [4] it was -0.216; in assay [5], -0.428; in assay [6], 0.192. In addition, the composite z-score was 0.49 in assay [7]; -0.819 in assay [9]; -0.0772 in [10]; 0.0679 in assay [11]; -0.296 in assay [15]; -0.0963 in assay [17]. The figures for the composite z-score in assay [18], in [19] and in [20] were -0.139, -0.484 and -0.169, respectively. Moreover, the z-score is -0.29 (inactive) in assay [8]; -1.04 (inactive) in assay [12]; -1.47 (inactive) in [13]; 0.164 (inactive) in assay [14]; 2.41 (inactive) in assay [16].
For `CC(C)OC(=O)CC(=O)CC(O)c1cccc([N+](=O)[O-])c1` (stereo not given), the composite z-score in [1] was 0.62; in assay [2], 1.22; in [3] it was -0.0028; in assay [4] it was 0.376; in assay [5], 0.546; in [6], 0.334. Moreover, the composite z-score was 0.947 in assay [7]; 0.815 in assay [9]; -0.305 in [10]; 1.09 in [11]; 1.64 in [15]; -0.186 in assay [17]. In addition, the composite z-score was -0.164 in assay [18], 0.83 in [19] and -0.0215 in assay [20]. Besides, the z-score in assay [8] is -1 (inactive); in assay [12], -4.2 (inactive); in assay [13] it was -1.84 (inactive); in [14], -2.74 (inactive); in assay [16], 0.305 (inactive).
Regarding `CC1CC/C=C\[C@H]2OC34C=CCN(c5ccc6ccccc6c5)C(=O)[C@H]3N(C(C)CO)C(=O)[C@@H]4C2C(=O)O1` (stereo not given in full), the composite z-score in [1] is 0.018; in [2] it was -1.51; in [3] it was -0.178; in [4] it was -0.489; in [5] it was -0.858; in [6], -0.318. In addition, the composite z-score in assay [7] was -0.0133; in assay [9], -0.187; in [10], -0.0994; in assay [11], 0.541; in [15] it was -0.172; in assay [17] it was -0.244. For the same compound, the results for the composite z-score in assay [18], in assay [19] and in assay [20] were -1.1, -0.0196 and -0.252, respectively. Also, the z-score in assay [8] was 1.14 (inactive); in [12], 0.612 (inactive); in [13] it was -0.197 (inactive); in [14], 0.407 (inactive); in [16], -0.312 (inactive).
In the case of `Cc1ccc(S[C@]2(C(=O)NCCCN(C)C)CC(=O)N(C3Cc4ccccc4C3)[C@@H]2c2ccc(CO)cc2I)cc1`, the composite z-score in [1] is 0.533; in assay [2], -0.602; in [3] it was -0.0281; in assay [4], -0.25; in assay [5] it was 0.0374; in assay [6] it was 1.88. For the same compound, the composite z-score in [7] is 0.522; in assay [9] it was 0.404; in assay [10] it was -0.0373; in assay [11], 0.961; in assay [15], 1.14; in assay [17], -0.035. In addition, the figures for the composite z-score in assay [18], in assay [19] and in assay [20] were -0.978, -0.105 and -0.0828, respectively. In addition, the z-score in [8] was -0.967 (inactive); in [12], -0.471 (inactive); in assay [13], -2.87 (inactive); in [14], 1.32 (inactive); in assay [16] it was -0.42 (inactive).
